# Test results from PubChem BioAssay AID1159580 (chemical genetic matrix, 2015).
# Hit rate of the full screen: of about 5,500 compounds, about 2,000 (36%) were called active. Roughly 18% stayed inconclusive and do not appear here. The list shows a part of the results. A number with no mark means an inactive call. No stated cut-off is given here; in the data, active means normalized growth mostly below about 0.91 (no sharp cut-off); inconclusive means no clear call, values can overlap the other calls; inactive means mostly above about 0.92.
# Assay: chemical genetic growth profiling, strain panel (AID 1159580);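 further: tested at 20 µM; growth read once vehicle control cultures reached saturation at 30 °C; 1 = growth at the plate median or of vehicle wells; lower values mean less growth of the strain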
# Details: S. cerevisiae deletion strains, growth OD
# [1] = locus YAR019C, strain CDC15, active compounds read low
# [2] = locus YBL105C, strain PKC1, active compounds read low
# [3] = locus YBR135W, strain CKS1, active compounds read low
# [4] = locus YBR136W, strain MEC1, active compounds read low
# [5] = locus YBR160W, strain CDC28, active compounds read low
# [6] = locus YDL017W, strain CDC7, active compounds read low
# [7] = locus YDL028C, strain MPS1, active compounds read low
# [8] = locus YDL101C, strain DUN1, active compounds read low
# [9] = locus YDL108W, strain KIN28, active compounds read low
# [10] = locus YDL132W, strain cdc53, active compounds read low
# [11] = locus YDL214C, strain PRR2, active compounds read low
# [12] = locus YDR052C, strain DBF4, active compounds read low
# [13] = locus YDR054C, strain cdc34, active compounds read low
# [14] = locus YDR226W, strain ADK1, active compounds read low
# [15] = locus YDR477W, strain SNF1, active compounds read low
# [16] = locus YER123W, strain YCK3, active compounds read low
# [17] = locus YER133W, strain GLC7, active compounds read low
# [18] = locus YFL009W, strain cdc4, active compounds read low
# [19] = locus YFL029C, strain CAK1, active compounds read low
# [20] = locus YFR003C, strain YPI1, active compounds read low
# [21] = locus YFR019W, strain FAB1, active compounds read low
# [22] = locus YFR028C, strain CDC14, active compounds read low
# [23] = locus YGR040W, strain KSS1, active compounds read low
# [24] = locus YGR052W, strain FMP48, active compounds read low
# [25] = locus YGR092W, strain DBF2, active compounds read low
# [26] = locus YHR030C, strain SLT2, active compounds read low
# [27] = locus YHR079C, strain IRE1, active compounds read low
# [28] = locus YHR082C, strain KSP1, active compounds read low
# [29] = locus YHR205W, strain SCH9, active compounds read low
# [30] = locus YIL147C, strain SLN1, active compounds read low
# [31] = locus YJL095W, strain BCK1, active compounds read low
# [32] = locus YJL128C, strain PBS2, active compounds read low
# [33] = locus YJL157C, strain FAR1, active compounds read low
# [34] = locus YJR016C, strain ILV3, active compounds read low
# [35] = locus YJR066W, strain TOR1 (second series), active compounds read low
# [36] = locus YJR066W, strain TOR1, active compounds read low
# [37] = locus YKL048C, strain ELM1, active compounds read low
# [38] = locus YKL067W, strain YNK1, active compounds read low
# [39] = locus YKL101W, strain HSL1, active compounds read low
# [40] = locus YKL193C, strain SDS22, active compounds read low
# [41] = locus YKL203C, strain TOR2, active compounds read low
# [42] = locus YLR113W, strain HOG1, active compounds read low
# [43] = locus YLR133W, strain CKI1, active compounds read low
# [44] = locus YLR403W, strain SFP1, active compounds read low
# [45] = locus YML070W, strain DAK1, active compounds read low
# [46] = locus YMR001C, strain CDC5, active compounds read low
# [47] = locus YMR205C, strain PFK2 (second series), active compounds read low
# [48] = locus YMR277W, strain FCP1, active compounds read low
# [49] = locus YNL006W, strain LST8, active compounds read low
# [50] = locus YNL020C, strain ARK1, active compounds read low
# [51] = locus YNL161W, strain CBK1, active compounds read low
# [52] = locus YNL183C, strain NPR1, active compounds read low
# [53] = locus YNL207W, strain RIO2, active compounds read low
# [54] = locus YNL222W, strain SSU72, active compounds read low
# [55] = locus YNL307C, strain MCK1 (second series), active compounds read low
# [56] = locus YOL078W, strain AVO1, active compounds read low
# [57] = locus YOL136C, strain PFK27, active compounds read low
# [58] = locus YOR061W, strain CKA2, active compounds read low
# [59] = locus YOR119C, strain RIO1, active compounds read low
# [60] = locus YOR231W, strain MKK1, active compounds read low
# [61] = locus YOR329C, strain SCD5, active compounds read low
# [62] = locus YPL031C, strain PHO85, active compounds read low
# [63] = locus YPL153C, strain RAD53, active compounds read low
# [64] = locus YPL204W, strain HRR25, active compounds read low
# [65] = locus YPL209C, strain IPL1, active compounds read low
# [66] = locus YPL256C, strain CLN2, active compounds read low
# [67] = locus YPR025C, strain CCL1, active compounds read low
# [68] = locus YPR106W, strain ISR1, active compounds read low
# [69] = locus YPR111W, strain DBF20, active compounds read low
# [70] = strain NNK1, active compounds read low
# [71] = strain TSCII, active compounds read low
smiles,measurement,setting,value
N#C/C(=N/Nc1ccccc1Cl)S(=O)(=O)c1ccc(Cl)cc1,normalized growth,[1],0.976
same,normalized growth,[2],0.97
same,normalized growth,[3],0.964
same,normalized growth,[4],0.968
same,normalized growth,[5],0.969
same,normalized growth,[6],0.976
same,normalized growth,[7],0.975
same,normalized growth,[8],0.978
same,normalized growth,[9],0.977
same,normalized growth,[10],0.971
same,normalized growth,[11],0.889
same,normalized growth,[12],0.966
same,normalized growth,[13],0.966
same,normalized growth,[14],0.974
same,normalized growth,[15],0.889
same,normalized growth,[16],0.882
same,normalized growth,[17],0.909
same,normalized growth,[18],0.968
same,normalized growth,[19],0.969
same,normalized growth,[20],0.973
same,normalized growth,[21],0.859
same,normalized growth,[22],0.95
same,normalized growth,[23],0.889
same,normalized growth,[24],0.869
same,normalized growth,[25],0.715
same,normalized growth,[26],0.916
same,normalized growth,[27],0.955
same,normalized growth,[28],0.918
same,normalized growth,[29],0.866
same,normalized growth,[30],0.968
same,normalized growth,[31],0.852
same,normalized growth,[32],0.944
same,normalized growth,[33],0.909
same,normalized growth,[34],0.974
same,normalized growth,[35],0.877
same,normalized growth,[36],0.962
same,normalized growth,[37],0.886
same,normalized growth,[38],0.911
same,normalized growth,[39],0.835
same,normalized growth,[40],0.976
same,normalized growth,[41],0.943
same,normalized growth,[42],0.877
same,normalized growth,[43],0.847
same,normalized growth,[44],0.811
same,normalized growth,[45],0.883
same,normalized growth,[46],0.969
same,normalized growth,[47],0.918
same,normalized growth,[48],0.973
same,normalized growth,[49],0.979
same,normalized growth,[50],0.828
same,normalized growth,[51],0.971
same,normalized growth,[52],0.94
same,normalized growth,[53],0.954
same,normalized growth,[54],0.977
same,normalized growth,[55],0.787
same,normalized growth,[56],0.968
same,normalized growth,[57],0.832
same,normalized growth,[58],0.851
same,normalized growth,[59],0.957
same,normalized growth,[60],0.895
same,normalized growth,[61],0.979
same,normalized growth,[62],0.856
same,normalized growth,[63],0.889
same,normalized growth,[64],0.814
same,normalized growth,[65],0.975
same,normalized growth,[66],0.939
same,normalized growth,[67],0.978
same,normalized growth,[68],0.966
same,normalized growth,[69],0.961
same,normalized growth,[70],0.952
same,normalized growth,[71],0.956
N#C/C(=C\c1ccccc1Sc1ccc(Cl)cc1)S(=O)(=O)c1ccccn1,normalized growth,[1],0.972
same,normalized growth,[2],0.968
same,normalized growth,[3],0.957
same,normalized growth,[4],0.966
same,normalized growth,[5],0.973
same,normalized growth,[6],0.982
same,normalized growth,[7],0.971
same,normalized growth,[8],0.963
same,normalized growth,[9],0.962
same,normalized growth,[10],0.959
same,normalized growth,[11],0.901
same,normalized growth,[12],0.98
same,normalized growth,[13],0.969
same,normalized growth,[14],0.968
same,normalized growth,[15],0.873
same,normalized growth,[16],0.88
same,normalized growth,[17],0.909
same,normalized growth,[18],0.967
same,normalized growth,[19],0.968
same,normalized growth,[20],0.97
same,normalized growth,[21],0.926
same,normalized growth,[22],0.962
same,normalized growth,[23],0.871
same,normalized growth,[24],0.883
same,normalized growth,[25],0.772
same,normalized growth,[26],0.858
same,normalized growth,[27],0.956
same,normalized growth,[28],0.939
same,normalized growth,[29],0.872
same,normalized growth,[30],0.97
same,normalized growth,[31],0.875
same,normalized growth,[32],0.925
same,normalized growth,[33],0.897
same,normalized growth,[34],0.971
same,normalized growth,[35],0.883
same,normalized growth,[36],0.938
same,normalized growth,[37],0.852
same,normalized growth,[38],0.9
same,normalized growth,[39],0.875
same,normalized growth,[40],0.961
same,normalized growth,[41],0.936
same,normalized growth,[42],0.821 (active)
same,normalized growth,[43],0.889
same,normalized growth,[44],0.802
same,normalized growth,[45],0.886
same,normalized growth,[46],0.964
same,normalized growth,[47],0.908
same,normalized growth,[48],0.963
same,normalized growth,[49],0.959
same,normalized growth,[50],0.891
same,normalized growth,[51],0.968
same,normalized growth,[52],0.934
same,normalized growth,[53],0.968
same,normalized growth,[54],0.959
same,normalized growth,[55],0.877
same,normalized growth,[56],0.955
same,normalized growth,[57],0.846
same,normalized growth,[58],0.851
same,normalized growth,[59],0.939
same,normalized growth,[60],0.893
same,normalized growth,[61],0.969
same,normalized growth,[62],0.868
same,normalized growth,[63],0.904
same,normalized growth,[64],0.83
same,normalized growth,[65],0.968
same,normalized growth,[66],0.926
same,normalized growth,[67],0.961
same,normalized growth,[68],0.973
same,normalized growth,[69],0.942
same,normalized growth,[70],0.964
same,normalized growth,[71],0.956
